Columns and labels:
Assay in all cases: log2 ratio of Biotin-Ahx-Ub-VS probe labelling (fragment/DMSO); higher = less target engagement (more negative = stronger competition), active = hit call of the paper (q ≤ 0.05, log2 ratio ≤ -1)
Settings in all cases: compound concentration: 200 uM; treatment time: 3 h
OTUD6B = biological target: T1, OTUD6B (UniProt Q8N6M0)
T1 sequence (whole entry): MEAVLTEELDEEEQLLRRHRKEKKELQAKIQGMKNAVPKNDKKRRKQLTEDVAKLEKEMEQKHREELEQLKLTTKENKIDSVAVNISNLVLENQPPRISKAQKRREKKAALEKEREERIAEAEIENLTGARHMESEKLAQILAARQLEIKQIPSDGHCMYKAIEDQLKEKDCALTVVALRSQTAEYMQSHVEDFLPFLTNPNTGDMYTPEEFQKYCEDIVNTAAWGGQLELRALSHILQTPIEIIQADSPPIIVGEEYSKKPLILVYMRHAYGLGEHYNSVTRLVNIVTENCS
How it was run: (§1)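 HEK293T lysate, 495 µg per sample in Tris/CHAPS/IGEPAL buffer with protease inhibitors, was treated in triplicate with fragment at 200 µM or vehicle for 3 h and then with Biotin-Ahx-Ub-VS at 0.5 µM final for 1 h. Labelled DUBs were NeutrAvidin-enriched, digested with LysC and trypsin, and run by diaPASEF LC-MS/MS. Spectronaut label-free quantities were global-median-normalised, and values are average log2 fragment/vehicle ratios by unpaired t-test on proteins with ≥2 unique peptides.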

OTUD7B = biological target: T2, OTUD7B (UniProt Q6GQQ9)
T2 sequence (whole entry): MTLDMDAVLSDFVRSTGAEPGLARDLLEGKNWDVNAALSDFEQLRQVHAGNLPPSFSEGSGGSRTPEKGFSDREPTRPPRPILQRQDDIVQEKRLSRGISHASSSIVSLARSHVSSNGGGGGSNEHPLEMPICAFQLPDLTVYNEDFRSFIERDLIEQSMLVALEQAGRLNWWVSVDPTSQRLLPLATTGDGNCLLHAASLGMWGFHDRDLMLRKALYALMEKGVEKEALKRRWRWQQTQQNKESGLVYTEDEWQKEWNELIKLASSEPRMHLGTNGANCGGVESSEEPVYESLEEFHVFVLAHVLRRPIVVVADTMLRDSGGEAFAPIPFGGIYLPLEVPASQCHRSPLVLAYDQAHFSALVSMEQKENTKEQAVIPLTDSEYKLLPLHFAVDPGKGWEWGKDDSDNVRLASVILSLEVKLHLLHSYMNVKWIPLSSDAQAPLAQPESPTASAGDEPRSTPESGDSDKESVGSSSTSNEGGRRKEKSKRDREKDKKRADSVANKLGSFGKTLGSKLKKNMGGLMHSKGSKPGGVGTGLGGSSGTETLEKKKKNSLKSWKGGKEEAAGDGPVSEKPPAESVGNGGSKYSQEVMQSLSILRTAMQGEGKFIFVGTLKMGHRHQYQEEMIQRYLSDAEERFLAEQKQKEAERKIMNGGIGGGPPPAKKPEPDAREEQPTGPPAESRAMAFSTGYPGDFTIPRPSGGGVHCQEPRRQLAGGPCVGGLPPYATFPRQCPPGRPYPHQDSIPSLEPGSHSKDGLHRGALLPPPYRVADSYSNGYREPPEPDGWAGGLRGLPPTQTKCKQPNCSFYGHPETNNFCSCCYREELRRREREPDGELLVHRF
How it was run: as §1

PRPF8 = PRPF8 (UniProt Q6P2Q9)
How it was run: as §1

PSMD7 = biological target: T3, PSMD7 (UniProt P51665)
T3 sequence (whole entry): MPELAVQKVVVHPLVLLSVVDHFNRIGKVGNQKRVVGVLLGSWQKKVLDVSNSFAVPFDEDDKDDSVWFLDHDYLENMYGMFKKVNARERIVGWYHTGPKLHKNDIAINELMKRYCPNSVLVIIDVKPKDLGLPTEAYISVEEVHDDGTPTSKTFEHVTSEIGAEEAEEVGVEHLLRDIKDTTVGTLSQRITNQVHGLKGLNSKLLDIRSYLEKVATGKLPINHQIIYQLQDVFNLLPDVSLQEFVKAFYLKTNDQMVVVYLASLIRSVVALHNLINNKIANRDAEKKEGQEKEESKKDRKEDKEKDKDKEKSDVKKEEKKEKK
How it was run: as §1

UCHL1 = UCHL1 (UniProt P09936)
UCHL1, sequence (P09936 whole entry, looked up): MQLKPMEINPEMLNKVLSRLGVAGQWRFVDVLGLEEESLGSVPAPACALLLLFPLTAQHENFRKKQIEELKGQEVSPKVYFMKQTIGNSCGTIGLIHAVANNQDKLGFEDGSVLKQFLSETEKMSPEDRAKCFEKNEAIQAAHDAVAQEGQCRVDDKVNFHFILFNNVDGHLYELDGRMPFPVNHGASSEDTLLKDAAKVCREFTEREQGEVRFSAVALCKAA
How it was run: as §1

UCHL3 = biological target: T4, UCHL3 (UniProt P15374)
T4 sequence (whole entry): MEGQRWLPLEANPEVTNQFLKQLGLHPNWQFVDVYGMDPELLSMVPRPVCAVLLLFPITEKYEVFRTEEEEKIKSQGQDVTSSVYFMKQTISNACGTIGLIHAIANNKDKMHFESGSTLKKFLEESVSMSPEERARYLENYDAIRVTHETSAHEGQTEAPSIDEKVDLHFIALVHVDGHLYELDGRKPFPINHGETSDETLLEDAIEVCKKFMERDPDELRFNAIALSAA
How it was run: as §1

UCHL5 = biological target: T5, UCHL5 (UniProt Q9Y5K5)
T5 sequence (whole entry): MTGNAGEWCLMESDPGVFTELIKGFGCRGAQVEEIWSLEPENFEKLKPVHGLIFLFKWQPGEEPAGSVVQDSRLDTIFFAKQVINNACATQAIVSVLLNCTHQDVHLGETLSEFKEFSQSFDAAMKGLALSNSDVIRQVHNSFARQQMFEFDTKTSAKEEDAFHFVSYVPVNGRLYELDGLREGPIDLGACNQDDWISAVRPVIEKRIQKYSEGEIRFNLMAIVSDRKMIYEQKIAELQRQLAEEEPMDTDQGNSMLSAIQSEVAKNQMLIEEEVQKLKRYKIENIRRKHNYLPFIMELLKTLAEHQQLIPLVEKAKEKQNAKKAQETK
How it was run: as §1

USP10 = USP10 (UniProt Q14694)
USP10, sequence (Q14694 whole entry): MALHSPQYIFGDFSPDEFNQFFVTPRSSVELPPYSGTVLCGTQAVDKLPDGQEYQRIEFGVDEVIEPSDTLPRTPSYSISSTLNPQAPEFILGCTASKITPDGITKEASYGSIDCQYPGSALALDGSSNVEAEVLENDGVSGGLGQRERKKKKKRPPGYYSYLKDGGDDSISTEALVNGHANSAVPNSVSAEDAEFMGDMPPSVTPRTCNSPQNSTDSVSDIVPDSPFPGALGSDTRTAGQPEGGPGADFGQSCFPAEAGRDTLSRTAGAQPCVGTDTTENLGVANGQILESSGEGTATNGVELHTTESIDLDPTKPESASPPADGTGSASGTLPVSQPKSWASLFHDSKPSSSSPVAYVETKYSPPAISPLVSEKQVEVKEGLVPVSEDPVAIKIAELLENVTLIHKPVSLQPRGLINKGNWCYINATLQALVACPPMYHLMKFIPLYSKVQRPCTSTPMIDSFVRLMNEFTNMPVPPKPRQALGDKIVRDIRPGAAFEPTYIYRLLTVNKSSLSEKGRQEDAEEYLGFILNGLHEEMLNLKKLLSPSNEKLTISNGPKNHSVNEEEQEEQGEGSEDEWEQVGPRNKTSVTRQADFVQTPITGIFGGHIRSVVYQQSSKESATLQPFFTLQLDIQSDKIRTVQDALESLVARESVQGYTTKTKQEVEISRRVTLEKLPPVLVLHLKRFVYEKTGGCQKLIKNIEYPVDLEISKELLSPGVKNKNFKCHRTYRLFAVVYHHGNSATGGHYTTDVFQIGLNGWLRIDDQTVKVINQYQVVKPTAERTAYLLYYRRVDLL
How it was run: as §1

USP15 = biological target: T6, USP15 (UniProt Q9Y4E8)
T6 sequence (whole entry): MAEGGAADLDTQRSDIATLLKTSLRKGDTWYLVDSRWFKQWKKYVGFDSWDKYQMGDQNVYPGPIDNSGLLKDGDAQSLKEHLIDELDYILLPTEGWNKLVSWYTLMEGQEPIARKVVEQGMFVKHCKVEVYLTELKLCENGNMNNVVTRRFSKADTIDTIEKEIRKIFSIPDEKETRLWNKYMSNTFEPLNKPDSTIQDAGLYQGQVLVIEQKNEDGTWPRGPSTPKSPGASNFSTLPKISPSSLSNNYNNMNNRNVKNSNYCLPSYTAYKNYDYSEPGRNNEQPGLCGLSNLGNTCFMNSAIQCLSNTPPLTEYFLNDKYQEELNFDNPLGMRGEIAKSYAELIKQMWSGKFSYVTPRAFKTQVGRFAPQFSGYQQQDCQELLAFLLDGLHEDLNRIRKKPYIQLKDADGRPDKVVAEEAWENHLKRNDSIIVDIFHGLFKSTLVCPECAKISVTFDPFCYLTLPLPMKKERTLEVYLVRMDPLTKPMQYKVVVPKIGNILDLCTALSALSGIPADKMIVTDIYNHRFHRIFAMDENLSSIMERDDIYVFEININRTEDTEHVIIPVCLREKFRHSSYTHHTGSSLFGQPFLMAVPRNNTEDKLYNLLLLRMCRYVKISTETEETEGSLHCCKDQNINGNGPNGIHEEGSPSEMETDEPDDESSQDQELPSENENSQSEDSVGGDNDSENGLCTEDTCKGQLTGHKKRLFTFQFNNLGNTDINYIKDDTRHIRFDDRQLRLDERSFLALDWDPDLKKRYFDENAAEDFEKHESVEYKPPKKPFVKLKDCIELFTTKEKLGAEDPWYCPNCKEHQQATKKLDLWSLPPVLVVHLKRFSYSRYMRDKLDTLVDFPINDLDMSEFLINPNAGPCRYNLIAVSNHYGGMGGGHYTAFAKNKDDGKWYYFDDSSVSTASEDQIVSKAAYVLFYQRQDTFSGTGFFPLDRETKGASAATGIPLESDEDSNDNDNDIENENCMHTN
How it was run: as §1

USP16 = USP16 (UniProt Q9Y5T5)
USP16, sequence (Q9Y5T5 whole entry, looked up): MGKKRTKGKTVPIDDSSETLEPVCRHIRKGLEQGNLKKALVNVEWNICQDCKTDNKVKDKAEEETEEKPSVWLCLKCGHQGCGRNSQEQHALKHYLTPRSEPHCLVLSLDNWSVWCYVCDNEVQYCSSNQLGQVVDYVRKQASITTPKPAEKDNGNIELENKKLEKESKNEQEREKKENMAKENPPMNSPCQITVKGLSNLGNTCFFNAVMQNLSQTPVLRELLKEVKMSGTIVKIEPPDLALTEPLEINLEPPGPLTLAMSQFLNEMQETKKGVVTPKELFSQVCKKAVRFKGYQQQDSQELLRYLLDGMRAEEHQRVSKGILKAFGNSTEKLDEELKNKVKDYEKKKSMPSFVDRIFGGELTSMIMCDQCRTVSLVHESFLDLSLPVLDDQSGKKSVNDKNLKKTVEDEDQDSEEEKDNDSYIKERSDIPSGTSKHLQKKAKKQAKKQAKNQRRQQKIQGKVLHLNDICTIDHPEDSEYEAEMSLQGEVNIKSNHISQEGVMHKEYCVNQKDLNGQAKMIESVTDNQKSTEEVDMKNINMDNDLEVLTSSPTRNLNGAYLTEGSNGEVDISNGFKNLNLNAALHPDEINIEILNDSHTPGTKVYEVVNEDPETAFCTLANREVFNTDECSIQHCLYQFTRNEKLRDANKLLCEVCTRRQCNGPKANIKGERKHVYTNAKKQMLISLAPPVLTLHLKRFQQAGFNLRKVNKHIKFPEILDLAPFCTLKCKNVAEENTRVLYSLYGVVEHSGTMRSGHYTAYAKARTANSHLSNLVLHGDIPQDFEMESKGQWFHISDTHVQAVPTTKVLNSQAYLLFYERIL
How it was run: as §1

Measured: log2 ratio of Biotin-Ahx-Ub-VS probe labelling

Cc1nc(-c2cccc(NC(=O)CCl)c2)cs1
inactive: OTUD6B -0.247 | OTUD7B -0.69 | PRPF8 0.052 | PSMD7 -0.167 | UCHL1 -0.133 | UCHL3 -0.844 | UCHL5 -0.43 | USP10 -0.202 | USP15 -0.235 | USP16 -0.418

From the supplement of paper PMC11732987, “Enantioselective OTUD7B fragment discovery through chemoproteomics screening and high-throughput optimisation” (Communications Chemistry, 2025)
